Results filed as inconclusive are left out. A number with no mark means an inactive call. Calls of active or inactive are those of the source. The call rests on the fitted dose curve; in most records, active means well fitted inhibition curve with a large enough effect; inconclusive means small, poorly fitted or top-dose-only effect; inactive means flat fitted curve, though single readings scatter.
Legend:
[1] = system: KB-3-1; test: Cytotoxic Profiling of Annotated Libraries Using Quantitative High-Throughput Screening (AID 1296008); settings: Five cell lines viability, CellTiter-Glo ATP luminescence, 48-72 h; max response: stronger effect = lower value; further: potency means the concentration at half of the fitted maximal effect; on max response: on the % scale 0 is the no-effect control and ±100 the full control effect
Summary of the method: (§1)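 Cells exposed to compounds for 48 or 72 hr at 37 degrees Celsius. Viability read as ATP-coupled luminescence with CellTiter-Glo after 10 min at room temperature.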

[2] = system: NIH3T3; test: as above; settings: Five cell lines viability, CellTiter-Glo ATP luminescence, 48-72 h; max response: stronger effect = lower value
Summary of the method: as §1

[3] = system: HaCat; test: as above; settings: Five cell lines viability, CellTiter-Glo ATP luminescence, 48-72 h; max response: stronger effect = lower value
Summary of the method: as §1

[4] = system: HACAT; test: qHTS assay to identify novel small-molecules to repurpose for Merkel cell carcinoma treatment (AID 1296009); settings: MCC and control cell lines, CellTiter-Glo viability, 72 h; series mostly up to 44.8 µM
Summary of the method: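 CellTiter-Glo luminescence after 72 hr compound exposure at 37 degree celsius gave cell viability. Libraries NPC and MIPE were run as 8- and 11-point dose responses; RLUs normalized to DMSO (negative) and no-cell (cytotoxicity) controls.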
Further: nearly all actives have a fitted effect of over 60% in size.

COc1ccc(CCO[C@@H]2CCCC[C@H]2N2CC[C@@H](O)C2)cc1OC
max response [1]: 4.12% | outcome [2]: inactive

COc1cc2ncnc(Nc3cccc(Cl)c3F)c2cc1OC(=O)N1CCN(C)C[C@H]1C
max response [3]: -86.6% | outcome [1]: inactive | max response [2]: -86.1%

C=C(C)C(=O)OC1C(OC(C)=O)/C(C=O)=C\CC/C(CO)=C/C2OC(=O)C(=C)C21 (stereo not drawn)
max response [3]: -6.21% | max response [1]: -25.3%

CCOCc1cc(OC)c(-c2ccc(C[C@H](NC(=O)c3c(F)cccc3F)C(=O)O)cc2)c(OC)c1
outcome [3]: inactive | outcome [1]: inactive | Potency [4]: inactive

CCOC(=O)Nc1cc(-c2ccc(C)c(NS(C)(=O)=O)c2)nn2c(C)nnc12
Potency [3]: 0.651 µM (active) | Potency [1]: 10.3 µM (active) | Potency [2]: 9.2 µM (active)

COC1C(CO)OC(n2cnc3c(=O)[nH]cnc32)C1O (stereo not drawn)
max response [3]: -1.42% | max response [1]: 2.15% | max response [2]: -5.01%

O=C1NC(Cc2ccccc2)C(=O)N2CCCC12 (stereo not drawn)
max response [3]: 2.36% | max response [1]: 9.71% | max response [2]: -0.863%

CO[C@H]1/C=C/[C@@](C)(O)/C=C/C(=O)O[C@H](C)[C@@H](C)CC/C=C/1C
max response [1]: -8.74% | Potency [2]: 3.21 µM (active)

C[C@@H]1O[C@@H](O[C@H]2[C@@H]3C=CO[C@@H](O[C@@H]4O[C@H](CO)[C@@H](O)[C@H](O)[C@H]4O)[C@@H]3[C@@]3(CO)O[C@@H]23)[C@H](OC(=O)/C=C/c2ccccc2)[C@H](O)[C@H]1O
outcome [3]: inactive | outcome [1]: inactive | max response [2]: -1.15%

O=C(CN1C(=O)C2(CCCC2)NCC1c1cc(F)cc(F)c1)Nc1ccc2c(c1)CC1(C2)C(=O)Nc2ncccc21 (stereo not drawn)
max response [3]: 1.71% | outcome [1]: inactive | max response [2]: -0.622%

CC(C)(O)/C=C/CC(C)(O)C1C(O)CC2(C)C3CCC4C(C)(C)C(=O)CCC4(C)C3CCC12C (stereo not drawn)
max response [3]: -10.7% | outcome [1]: inactive | max response [2]: -0.144%

CC/C=C\CC1C(=O)C=CC1(CCCCCCCC(=O)O)OC(C)=O (stereo not drawn)
max response [3]: 3.46% | outcome [1]: inactive | max response [2]: 4.26%
